In PubChem BioAssay AID623994 (NMMLSC, 2012):
Results with a measured potency or affinity are listed apart. Active and inactive are the calls of the source.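 The calls were made as follows: active = compounds whose fitted concentration for half the maximal dye retention is below 100 µM; inactive = the rest.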

Target: Multidrug resistance protein CDR2 (Candida albicans (strain SC5314 / ATCC MYA-2876)) (UniProt P78595)
Assay: blockers of Nile Red efflux by Candida CDR2 – S. cerevisiae AD1-8u, singleplex, Cherry Pick2 set, dose response (AID 623994)
Details: S. cerevisiae AD1-8u expressing CaCDR2, Nile Red efflux; series mostly up to 100 µM

Multidrug resistance protein CDR2 (Candida albicans (strain SC5314 / ATCC MYA-2876)), sequence (P78595 whole entry, looked up): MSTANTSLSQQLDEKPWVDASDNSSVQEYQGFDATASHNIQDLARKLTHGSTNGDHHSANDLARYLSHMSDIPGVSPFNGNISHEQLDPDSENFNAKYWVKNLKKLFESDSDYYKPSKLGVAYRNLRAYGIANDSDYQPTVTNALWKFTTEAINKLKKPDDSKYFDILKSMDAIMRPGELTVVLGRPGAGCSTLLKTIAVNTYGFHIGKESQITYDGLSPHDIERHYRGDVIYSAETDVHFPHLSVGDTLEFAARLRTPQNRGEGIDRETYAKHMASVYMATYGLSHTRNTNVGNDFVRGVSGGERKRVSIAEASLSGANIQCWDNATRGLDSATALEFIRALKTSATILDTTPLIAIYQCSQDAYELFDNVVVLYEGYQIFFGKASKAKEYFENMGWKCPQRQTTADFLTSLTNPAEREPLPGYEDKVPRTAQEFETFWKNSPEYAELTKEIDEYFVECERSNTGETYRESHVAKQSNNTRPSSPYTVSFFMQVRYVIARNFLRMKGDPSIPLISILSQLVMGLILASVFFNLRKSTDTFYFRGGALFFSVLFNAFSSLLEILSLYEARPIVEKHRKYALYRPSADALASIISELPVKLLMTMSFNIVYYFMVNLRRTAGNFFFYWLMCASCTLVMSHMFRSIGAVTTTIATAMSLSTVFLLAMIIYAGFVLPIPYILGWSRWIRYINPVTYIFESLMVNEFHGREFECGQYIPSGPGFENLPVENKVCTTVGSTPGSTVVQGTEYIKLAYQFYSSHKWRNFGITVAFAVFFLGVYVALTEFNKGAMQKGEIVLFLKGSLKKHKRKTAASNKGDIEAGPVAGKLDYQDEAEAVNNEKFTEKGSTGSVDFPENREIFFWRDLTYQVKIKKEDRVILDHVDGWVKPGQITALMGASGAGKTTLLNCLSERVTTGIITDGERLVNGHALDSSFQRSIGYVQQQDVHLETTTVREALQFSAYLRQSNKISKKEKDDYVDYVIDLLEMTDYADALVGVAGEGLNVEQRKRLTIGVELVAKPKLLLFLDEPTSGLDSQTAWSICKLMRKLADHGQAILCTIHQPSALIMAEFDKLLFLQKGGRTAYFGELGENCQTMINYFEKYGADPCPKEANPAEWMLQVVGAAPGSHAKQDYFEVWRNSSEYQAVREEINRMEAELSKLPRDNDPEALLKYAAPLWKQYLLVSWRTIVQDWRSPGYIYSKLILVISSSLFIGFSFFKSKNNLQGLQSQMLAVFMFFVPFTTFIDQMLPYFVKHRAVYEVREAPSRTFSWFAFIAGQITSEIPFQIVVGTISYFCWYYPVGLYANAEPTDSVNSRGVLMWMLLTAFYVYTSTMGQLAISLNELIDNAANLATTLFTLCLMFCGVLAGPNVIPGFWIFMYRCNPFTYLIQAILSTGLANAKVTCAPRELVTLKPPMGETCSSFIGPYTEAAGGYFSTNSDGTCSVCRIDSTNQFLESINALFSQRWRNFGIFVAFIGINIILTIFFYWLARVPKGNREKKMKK

outcome, inactive:
COc1ccc(C(=O)OCCc2ccc(O)cc2)cc1
COc1ccc(O)c(C(=O)c2cnc3c(c2)CN(C)C(=O)N3)c1
CCN(CC)CCC(c1ccc(N(C)C)cc1)c1c(OC)cc(OC)c2ccc(=O)oc12 (centres undefined)
Cc1ccc2c(c1)[C@H]1[C@H](CO2)[C@H](c2ccccc2)[C@]2(C)C(=O)Nc3cc(F)c(F)cc3C(=O)N12
COc1ccc(C2CC(c3cccc(OC)c3)=NN2c2ccc(S(N)(=O)=O)cc2)cc1 (centres undefined)
OCCN1CCN(CC/C=C2/c3ccccc3Sc3ccc(C(F)(F)F)cc32)CC1
O=C(C[n+]1cc(-c2ccc(Cl)cc2)n2c1CCC2)N1c2ccccc2Sc2ccccc21
CCC(Cc1ccccc1)OC(=O)c1ccccc1C(=O)O (centres undefined)
COc1ccc(N2CCN(C(=O)C3CCCN(c4ncnc5c4nc4n5CCCCC4)C3)CC2)cc1 (centres undefined)
CCO[C@@H]1OC(C(=O)Nc2ccccc2)=C[C@H](c2ccccc2)[C@H]1CCCO
COc1ncccc1C(=O)NC1CCCc2c1cnn2-c1cc(C)cc(C)c1 (centres undefined)
O=C(C1CCC(CNc2nc(=S)[nH]c3ccccc23)CC1)N1CCN(c2ccc(F)cc2)CC1 (centres undefined)
O=C(Nc1ccccc1)C1=C[C@@H](c2ccc(C(F)(F)F)cc2)C[C@@H](OCCCCO)O1
O=C(c1ccoc1)N1CCC2(CC1)Oc1ccc(F)cc1C(=O)C21CC(c2ccc(Cl)cc2)=NO1 (centres undefined)
O=C(NCCc1ccc(Cl)cc1)C1CCC(CNc2nc(=S)[nH]c3ccccc23)CC1 (centres undefined)
Cc1cccc2sc(N(CCCN(C)C)C(=O)c3ccc(Cl)s3)nc12
COc1ccc(-c2c[n+](CC(=O)N3c4ccccc4Sc4ccccc43)c3n2CCC3)cc1
O=C(Nc1ccccc1)C1=C[C@@H](c2ccc(Br)cc2)C[C@@H](OCCCCO)O1
Cc1cc(C)c2sc(N(CCCN(C)C)C(=O)c3ccc(Br)s3)nc2c1
NS(=O)(=O)c1ccc(N2N=C(c3ccccc3)CC2c2cccc(Br)c2)cc1 (centres undefined)
COc1ccc(S(=O)(=O)N(C)C[C@H]2Oc3c(NC(=O)NC4CCCCC4)cccc3C(=O)N([C@H](C)CO)C[C@@H]2C)cc1
COc1cc(OC)c2c(-c3ccccc3)cc(=O)oc2c1C(CCN1CCCC(C)C1)c1ccc(N(C)C)cc1 (centres undefined)
O=C(c1ccc2c(c1)OCO2)N1CCC2(CC1)Oc1ccc(F)cc1C(=O)C21CC(c2ccc(Cl)cc2)=NO1 (centres undefined)
O=C(c1ccoc1)N1CCC2(CC1)Oc1ccc(F)cc1C(=O)C21CC(c2ccccc2)=NO1 (centres undefined)
COc1ccc(CNC(=O)C(C#N)c2nc3ccccc3nc2N2CCCC2)cc1 (centres undefined)
COc1ccc(CNC(=O)C(C#N)c2nc3ccccc3nc2N2CCN(C)CC2)cc1 (centres undefined)
C[C@H](CO)N1C[C@H](C)[C@@H](CN(C)S(=O)(=O)c2ccccc2)Oc2c(NC(=O)Nc3ccccc3)cccc2C1=O
O=C(C1CCCN(c2ncnc3c2nc2n3CCCCC2)C1)N1CCN(c2ccccc2F)CC1 (centres undefined)
COc1cccc(-c2sc3ccc(OC)cc3c2-c2ccc(OCCN3CCOCC3)cc2)c1
